miR122 inh – miR-122 sensor activation; Huh7 psiCHECK-miR122 Renilla luciferase sensor, 48 h; activation, % at 12.5 µM; 0.14% of 340,000 active;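 active = mean activation of 30% or more, with every replicate also reaching 30%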;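 note: higher luciferase signal means stronger suppression of miR-122 activity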
Hits are given with their value; . = inactive. The full list was thinned out, with hits kept by preference.

SMILES | miR122 inh
Cc1cc2[nH]c3c4ccccc4nc(C)c3c2cc1C | 72
C[C@@H]1CN([C@H](C)CO)C(=O)c2cc(Br)cnc2O[C@@H]1CN(C)Cc1cccc(F)c1 | .
C[C@H](CO)N1C[C@H](C)[C@H](CN(C)Cc2ccccn2)Oc2ncc(C#Cc3ccc(F)cc3)cc2C1=O | .
COc1cccc(C#Cc2ccc3c(c2)O[C@H](CN(C)C(=O)CN2CCOCC2)[C@H](C)CN([C@H](C)CO)S3(=O)=O)c1 | .
COc1cccc(CNC(=O)C[C@@H]2CC[C@H]3[C@H](COc4ccc(NC(C)=O)cc4C(=O)N3C)O2)c1 | 37
COc1ccc(S(=O)(=O)N(C)C[C@H]2Oc3cc(C#CC4CC4)ccc3S(=O)(=O)N([C@H](C)CO)C[C@H]2C)cc1 | .
CC(=O)Nc1ccc2c(c1)C(=O)N(C)[C@@H]1CC[C@@H](CC(=O)NCc3ccc(Cl)cc3)O[C@H]1CO2 | 68
C[C@@H]1CN([C@H](C)CO)S(=O)(=O)c2ccc(-c3cccc(C(=O)N(C)C)c3)cc2O[C@H]1CN(C)C(=O)Nc1ccccc1 | .
COC(=O)c1c(N)nc(C)n1-c1ccc(OC)cc1 | 34
C[C@H](CO)N1C[C@H](C)[C@H](CN(C)Cc2ccccc2)Oc2ncc(-c3cccc(C#N)c3)cc2C1=O | .
C[C@H]1CN([C@@H](C)CO)C(=O)c2cc(C#Cc3cccc(F)c3)cnc2O[C@@H]1CN(C)C(=O)C1CC1 | .
C[C@@H]1CN([C@@H](C)CO)S(=O)(=O)c2ccc(Br)cc2O[C@@H]1CN(C)C(=O)CC1CC1 | .
C[C@@H]1CN([C@H](C)CO)C(=O)c2cc(-c3ccc(F)cc3)cnc2O[C@H]1CN(C)Cc1cccnc1 | .
O=C(COc1cccc2ccccc12)Nc1nc2ccccc2[nH]1 | 32
C[C@@H]1CN([C@H](C)CO)C(=O)c2cc(C#Cc3cccc(F)c3)cnc2O[C@H]1CN(C)CC1CCOCC1 | .
CCCNC(=O)Nc1ccc2c(c1)OC[C@H](C)NC[C@H](C)[C@H](OC)CN(C)C2=O | .
COc1cccc(C#Cc2ccc3c(c2)O[C@@H](CN(C)C(=O)CN2CCOCC2)[C@@H](C)CN([C@H](C)CO)S3(=O)=O)c1 | .
CCCC#Cc1cnc2c(c1)C(=O)N([C@@H](C)CO)C[C@H](C)[C@@H](CN(C)C(=O)C1CC1)O2 | .
C[C@H](CO)N1C[C@H](C)[C@@H](CN(C)C(=O)CC2CC2)Oc2cc(C#CCC3CCCC3)ccc2S1(=O)=O | .
C[C@H](CO)N1C[C@H](C)[C@@H](CN(C)C)Oc2ncc(-c3cccc(C#N)c3)cc2C1=O | .
CN1C(=O)c2cc(NC(=O)C3CC3)ccc2OC[C@@H]2O[C@H](CC(=O)NCCN3CCCC3)CC[C@H]21 | 45
COc1ccc(OC)c(S(=O)(=O)Nc2ccc(C(C)=O)cc2)c1 | .
NC(Cc1ccc(C(F)(F)F)cc1)c1csc(Nc2nncc3ccccc23)n1 (configuration not stated) | 34
C[C@@H]1CN([C@H](C)CO)S(=O)(=O)c2ccc(C#Cc3ccncc3)cc2O[C@@H]1CN(C)C(=O)C1CCCCC1 | .
CC1CCCC(NC(=O)COC(=O)c2ccccc2NC(=O)c2ccco2)C1C (configuration not stated) | .
SMILES | miR122 inh
C[C@H]1CN([C@@H](C)CO)S(=O)(=O)c2ccc(C#CC3CCCC3)cc2O[C@H]1CN(C)CC1CC1 | .
COc1ccc(C(=O)Nc2ccc3c(c2)OC[C@H](C)N(C)C[C@H](C)[C@H](OC)CN(C)C3=O)cc1 | .
C[C@@H]1CN([C@H](C)CO)S(=O)(=O)c2ccc(C#Cc3ccncc3)cc2O[C@H]1CN(C)C(=O)C1CCCCC1 | .
Cc1ccsc1/C=N/n1c(-c2ccco2)n[nH]c1=S | 39
CCC(=O)N(C)C[C@@H]1Oc2cc(C#Cc3cccnc3)ccc2S(=O)(=O)N([C@@H](C)CO)C[C@H]1C | .
C[C@H](O)C#Cc1ccc2c(c1)O[C@@H](CN(C)Cc1cccnc1)[C@H](C)CN([C@@H](C)CO)S2(=O)=O | .
Cc1sc(NC(=O)c2ccccc2)c(C(c2ccc(Cl)cc2)N2CCN(CCO)CC2)c1C (configuration not stated) | .
COc1cccc(S(=O)(=O)N(C)C[C@@H]2Oc3ncc(C#Cc4ccccc4)cc3C(=O)N([C@H](C)CO)C[C@@H]2C)c1 | .
CCCNC(=O)NC[C@@H]1[C@@H](c2ccc(C3=CCCCC3)cc2)[C@H](CO)N1C(C)=O | .
Cc1cc(C(=O)Nc2cccc3c2O[C@H](CN(C)Cc2ccc(C(F)(F)F)cc2)[C@@H](C)CN([C@H](C)CO)C3=O)n(C)n1 | .
COc1ccc(S(=O)(=O)N(C)C[C@H]2Oc3cc(-c4ccccc4OC)ccc3S(=O)(=O)N([C@H](C)CO)C[C@H]2C)cc1 | .
CO[C@@H]1CN(C)C(=O)c2cc(NC(=O)C3CCOCC3)ccc2OC[C@@H](C)N(C)C[C@@H]1C | .
C[C@H](CO)N1C[C@H](C)[C@H](CN(C)C(=O)c2cccnc2)Oc2cc(/C=C/c3ccccc3)ccc2S1(=O)=O | .
COCC(=O)Nc1ccc2c(c1)OC[C@@H](C)NC[C@@H](C)[C@@H](OC)CN(C)C2=O | .
CCOC(=O)/C(C#N)=C1/C=CN(Cc2ccccc2)C=N1 | 33
CCOc1ccc2nc(NS(=O)(=O)c3cccs3)sc2c1 | 34
COc1ccc(NC(C)=O)cc1S(=O)(=O)Nc1ccc(S(=O)(=O)N2CCCCC2)cc1 | .
Cc1ccc(Nc2nc(C(=O)NCc3ccco3)cs2)cc1 | .
COc1ccccc1S(=O)(=O)N(C)C[C@@H]1Oc2cc(/C=C/c3ccccc3)ccc2S(=O)(=O)N([C@@H](C)CO)C[C@H]1C | .
CC(C)C#Cc1cnc2c(c1)C(=O)N([C@H](C)CO)C[C@@H](C)[C@@H](CN(C)C(=O)CC1CC1)O2 | .
CCCNC(=O)N1C[C@H](C)[C@@H](OC)CN(C)C(=O)c2cc(NS(=O)(=O)CC)ccc2OC[C@@H]1C | .
COc1ccc(NC(=O)N(C)C[C@@H]2Oc3ncc(Br)cc3C(=O)N([C@H](C)CO)C[C@@H]2C)cc1 | .
Cc1ccc(C(=O)OCn2ncc(Cl)c(Cl)c2=O)cc1 | 74
C[C@H]1CN([C@@H](C)CO)C(=O)c2cc(C#Cc3ccc(F)cc3)cnc2O[C@H]1CN(C)CC1CCOCC1 | .
CCCC#Cc1ccc2c(c1)O[C@@H](CN(C)C(=O)CC)[C@@H](C)CN([C@@H](C)CO)S2(=O)=O | .
CN1C(=O)c2cc(NC(=O)c3cccs3)ccc2OC[C@H]2O[C@H](CC(=O)NCC(F)(F)F)CC[C@H]21 | 50
CO[C@H]1CN(C)C(=O)c2cc(NS(=O)(=O)CC(F)(F)F)ccc2OC[C@H](C)N(C)C[C@H]1C | .
CN1C(=O)c2cc(NC(=O)C3CC3)ccc2OC[C@H]2O[C@H](CC(=O)NCc3cccc(F)c3)CC[C@H]21 | .
C[C@@H]1CN([C@@H](C)CO)S(=O)(=O)c2ccc(C#Cc3ccncc3)cc2O[C@@H]1CN(C)C(=O)C1CCOCC1 | 33
COCC#Cc1cnc2c(c1)C(=O)N([C@@H](C)CO)C[C@@H](C)[C@H](CN(C)S(=O)(=O)c1cccc(OC)c1)O2 | .

High-throughput results (PubChem)
